Shown are actives, neighbours in structure and some others; about 3.1% of the full set was active somewhere.
PAX8 inh HTS: inhibitors of PAX8 transcriptional activity in RMG-I cells. RMG-I TPO-luciferase reporter, SteadyGlo, 24 h. AID 652154. inhibition, % at 12.6 µM. 1.2% of 360,000 active;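 active = mean replicate inhibition at least 60% with every replicate also reaching 60%; inconclusive = only one of the two criteria is met; inactive = mean below 60% and not all replicates reaching 60%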;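 note: luciferase light reporting Pax8 driven TPO promoter activity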
EWS-Fli inh: EWS/Fli transcriptional activity inhibition; A673 NR0B1-luciferase reporter, viability-normalised; inhibition, % at 12.6 µM; 0.67% of 350,000 active; AID 651661;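 active = mean inhibition of at least 50% after viability correction, with every replicate also passing that limit; inconclusive = mean reaches 50% but only one of two replicates passes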;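 note: firefly luciferase signal divided by Alamar Blue viability fluorescence both relative to DMSO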
TROY NFkB inh: inhibitors of TROY-dependent NF-kB signaling; Q293 LMP1-TROYcd NF-kB luciferase reporter, 4 h; inhibition, % at 10 µM; 0.98% of 360,000 active; AID 1347056;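 active = compounds whose plate-normalised and pattern-corrected inhibition of the luciferase reporter signal at the single screening dose is 50% or more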
TWEAK Fn14 block: inhibitors of TWEAK-Fn14 interaction signaling | TWEAK-stimulated Fn14 reporter cells, luciferase luminescence, 8 h | inhibition, % at 10 µM | 2% of 360,000 active; in the data active = inhibition above about 50%
LGR2 inh: inhibitors of bursicon-induced Drosophila LGR2 receptor cAMP signaling; HEK293 LGR2, CRE-luciferase, bursicon-stimulated, 4 h; 0.35% of 380,000 active; AID 720647; inhibition, % at 9.99 µM;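 active = drop in luminescence signal, shown as inhibition above about 50% in the replicate tests, limit read from the data, passing the limit was not always enough; inconclusive = probably only some replicates passing the limit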;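 note: agonist challenge used bursicon conditioned medium at about half maximal strength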
LMP1 NFkB inh: inhibitors of Epstein-Barr LMP1-induced NF-kappaB reporter; LMP1-induced NF-kappaB luciferase reporter cells, luminescence; inhibition, % at 12.5 µM; 0.69% of 350,000 active; AID 504558; in the data active = inhibition above about 41%; inconclusive = no clear call, values can overlap the other calls
Each line names hits and unclear results; the compound was inactive in the other large screens; ! = a repeat was not active.

Cn1c(Oc2ccc(F)cc2)c(C=O)c2ccccc21	none
COc1cc(OC)c2c(-c3cccc(-c4ccc(C(F)(F)F)cc4)c3)cc(=O)oc2c1	EWS-Fli inh inconclusive
CN1C(=O)c2cc(NC(=O)C3CCCCC3)ccc2OC[C@@H]2O[C@@H](CC(=O)NCc3ccccc3F)CC[C@H]21	none (no result: TROY NFkB inh, TWEAK Fn14 block, LMP1 NFkB inh)
Cc1csc(NC(=O)CN2C(=O)C3CC=CCC3C2=O)n1 (stereo not drawn)	TWEAK Fn14 block 73 (no result: PAX8 inh HTS, EWS-Fli inh, TROY NFkB inh, LGR2 inh)
COc1cccc2oc3cc(C#CC4(O)CCCCC4)ccc3c(=O)c12	TROY NFkB inh 77, TWEAK Fn14 block 73
COc1ccc(NC(=O)N(C)C[C@H]2OCCCC[C@H](C)Oc3ccc(N(C)C)cc3C(=O)N([C@H](C)CO)C[C@H]2C)cc1	none (no result: TROY NFkB inh, TWEAK Fn14 block, LMP1 NFkB inh)
O=C(C#Cc1ccccc1)c1ccccc1	EWS-Fli inh 70, TWEAK Fn14 block 76
CO[C@@H]1CN(C)C(=O)c2cc(NS(=O)(=O)c3ccccc3)ccc2OC[C@H](C)NC[C@H]1C	none (no result: TROY NFkB inh, TWEAK Fn14 block, LMP1 NFkB inh)
CCc1cnc(N2[C@H](C#N)[C@H](c3ccc(C#CCC4CCCC4)cc3)[C@@H]2CO)s1	none (no result: TROY NFkB inh, TWEAK Fn14 block, LMP1 NFkB inh)
O=C(/C=C/c1ccc(Cl)c([N+](=O)[O-])c1)Nc1ccc(NC(=O)c2ccco2)cc1	none
O=C(Nc1ccc(N2CCN(C(=O)c3cccs3)CC2)cc1)c1ccc([N+](=O)[O-])o1	PAX8 inh HTS 98 (no result: EWS-Fli inh)
Cc1cc(C(=O)Nc2cccc3c2O[C@@H](CN(C)S(=O)(=O)c2cn(C)cn2)[C@H](C)CN([C@@H](C)CO)C3=O)n(C)n1	none (no result: PAX8 inh HTS, TROY NFkB inh, TWEAK Fn14 block, LMP1 NFkB inh)
CC(C)c1ccc(CC(=O)N2CCC2(C)C(=O)Nc2ccc3c(c2)OCCO3)cc1 (stereo not drawn)	TWEAK Fn14 block 51 (no result: LMP1 NFkB inh)
O=C(Cc1ccccc1)N[C@H]1CC[C@@H](CC(=O)N2CCCCC2)O[C@@H]1CO	none (no result: TROY NFkB inh, TWEAK Fn14 block, LMP1 NFkB inh)
Cc1ccc(-c2cn3nc(C)c(C)nc3n2)cc1	LMP1 NFkB inh 63 (no result: PAX8 inh HTS, EWS-Fli inh, LGR2 inh)
CNC[C@@H]1Oc2ccc(NS(=O)(=O)c3ccccc3)cc2C(=O)N([C@@H](C)CO)C[C@H]1C	none (no result: TROY NFkB inh, TWEAK Fn14 block, LMP1 NFkB inh)
C[C@@H]1CN([C@H](C)CO)S(=O)(=O)c2ccc(-c3ccccc3F)cc2O[C@H]1CN(C)Cc1ccncc1	EWS-Fli inh 60 (no result: PAX8 inh HTS, TROY NFkB inh, TWEAK Fn14 block, LMP1 NFkB inh)
COc1cc(/C=N/Nc2nnc3c(n2)[nH]c2ccccc23)ccc1O	PAX8 inh HTS 80.2 (no result: LGR2 inh)
O=c1c2ccccc2sc2ccc(C#CC3(O)CCCCC3)cc12	PAX8 inh HTS 69, EWS-Fli inh 89, TROY NFkB inh 92, TWEAK Fn14 block 107, LGR2 inh 100, LMP1 NFkB inh 81
Nc1nc(CSC(=S)N2CCOCC2)nc(Nc2ccccc2)n1	none (no result: EWS-Fli inh)
C=CCC[C@H](Cc1ccc(F)cc1)C(=O)OC[C@@H](Cc1c[nH]c2ccccc12)NC(=O)[C@@H](CC=C)CC(=O)N[C@@H](CO)Cc1ccccc1	PAX8 inh HTS 77.7 (no result: LGR2 inh)
COc1cccc(C(=O)Nc2nnc(-c3cccs3)s2)c1	TWEAK Fn14 block 70 (no result: PAX8 inh HTS, EWS-Fli inh)
CCSc1nc2ccc(OC)cc2cc1C#N	LMP1 NFkB inh 78 (no result: PAX8 inh HTS, EWS-Fli inh, LGR2 inh)
CCN(CC)S(=O)(=O)c1cc(C(=O)O)c(Cl)cc1Cl	none (no result: EWS-Fli inh, LGR2 inh)
COc1cccc(-c2ccc([C@H]3[C@@H](C#N)N(C(=O)c4ccccn4)[C@@H]3CO)cc2)c1	none (no result: TROY NFkB inh, TWEAK Fn14 block, LMP1 NFkB inh)
C[C@@H]1CN([C@H](C)CO)C(=O)c2cc(NC(=O)NC3CCCCC3)ccc2O[C@@H](C)CCCCO[C@@H]1CN(C)Cc1ccc2c(c1)OCO2	none (no result: TROY NFkB inh, TWEAK Fn14 block, LMP1 NFkB inh)
O=C(Nc1ccc(F)cc1)N1C[C@@H]2N[C@H](C1)C2c1ccc(/C=C/c2ccccc2)cc1 (stereo partly drawn)	PAX8 inh HTS 105.2! (no result: TROY NFkB inh, TWEAK Fn14 block, LMP1 NFkB inh)
O=C1NC(Cc2ccc(O)cc2)c2nc3cc(F)ccc3c(=O)n2-c2cc3ccccc3cc21 (stereo not drawn)	PAX8 inh HTS 66, EWS-Fli inh inconclusive
Cc1ccc(S(=O)(=O)N(C)C[C@@H]2OCCCC[C@H](C)Oc3ccc(NS(=O)(=O)c4ccc(Cl)cc4)cc3C(=O)N([C@@H](C)CO)C[C@@H]2C)cc1	PAX8 inh HTS 67.9 (no result: TROY NFkB inh, TWEAK Fn14 block, LMP1 NFkB inh)
CCCNC(=O)N[C@@H]1CC[C@@H](CC(=O)NCCc2ccccc2)O[C@H]1CO	none (no result: TROY NFkB inh, TWEAK Fn14 block, LMP1 NFkB inh)
CCNC(=O)Nc1ccc2c(c1)C(=O)N(C)[C@H]1CC[C@H](CC(=O)NC3CCCCC3)O[C@H]1CO2	none (no result: TROY NFkB inh, TWEAK Fn14 block, LMP1 NFkB inh)
Cc1csc(NC(=O)C2CCCCC2C(=O)O)n1 (stereo not drawn)	none (no result: EWS-Fli inh, LGR2 inh)
COC(=O)C[C@H]1CC[C@H]2[C@@H](COc3ccc(NC(=O)Nc4ccc(Cl)cc4)cc3C(=O)N2C)O1	none (no result: TROY NFkB inh, TWEAK Fn14 block, LMP1 NFkB inh)
CCCCc1ccc(C2C3=C(CC(C)(C)CC3=O)NC3=C2C(=O)c2ccccc23)cc1 (stereo not drawn)	TWEAK Fn14 block 57
CCCCn1c(NS(=O)(=O)c2ccc(C)cc2)c(S(=O)(=O)c2ccccc2)c2nc3ccccc3nc21	TROY NFkB inh 64 (no result: EWS-Fli inh)
COc1ccc2cc3c(N)nn(C(=O)Cc4ccccc4OC)c3nc2c1	TWEAK Fn14 block 52
COc1ccc(OC)c(NC(=O)c2cc(-c3cc(Cl)ccc3O)n[nH]2)c1	TROY NFkB inh 51, TWEAK Fn14 block 55 (no result: EWS-Fli inh, LGR2 inh)
O=c1[nH]c(C2CCN(S(=O)(=O)c3ccccc3C(F)(F)F)CC2)nc2c1nnn2Cc1ccccc1	TROY NFkB inh 51
CN(C(=O)COC(=O)c1nc(Cl)c(Cl)c(Cl)c1Cl)C1CCS(=O)(=O)C1 (stereo not drawn)	TROY NFkB inh 57, TWEAK Fn14 block 94, LGR2 inh 103
Cc1ccc(C(=O)c2cc([N+](=O)[O-])ccc2N2CCCCC2)cc1	PAX8 inh HTS 88 (no result: EWS-Fli inh)
O=S(=O)(Nc1cc(Cl)ccc1-n1cncn1)c1cc(Br)ccc1Br	TROY NFkB inh 58.4
C[C@H]1CN([C@@H](C)CO)S(=O)(=O)c2ccc(-c3ccccc3F)cc2O[C@H]1CN(C)Cc1ccncc1	none (no result: PAX8 inh HTS, TROY NFkB inh, TWEAK Fn14 block, LMP1 NFkB inh)
O=C(C[C@@H]1CC[C@H](NC(=O)CCN2CCCCC2)[C@@H](CO)O1)Nc1nccs1	none (no result: TROY NFkB inh, TWEAK Fn14 block, LMP1 NFkB inh)
COc1ccc2cc3c(N)nn(C(=O)c4cccc([N+](=O)[O-])c4)c3nc2c1	LMP1 NFkB inh 46 (no result: EWS-Fli inh)
C=CCC[C@@H](Cc1ccc(F)cc1)C(=O)OC[C@@H](Cc1c[nH]c2ccccc12)NC(=O)[C@@H](CC=C)CC(=O)N(CCO)Cc1ccccc1	PAX8 inh HTS 66.6
CCN(CC)S(=O)(=O)c1cccc2cc(C(=O)O)c(O)cc12	TWEAK Fn14 block 79 (no result: PAX8 inh HTS, EWS-Fli inh, TROY NFkB inh, LGR2 inh)
CN(Cc1cccc(C(F)(F)F)c1)C(=O)C1CCC(=O)N(CC2CCCCC2)C1 (stereo not drawn)	none
C[C@@H]1CN([C@H](C)CO)C(=O)Cc2cc(NC(=O)Cc3cn(C)c4ccccc34)ccc2O[C@@H]1CN(C)Cc1ccc(Oc2ccccc2)cc1	none (no result: TROY NFkB inh, TWEAK Fn14 block, LMP1 NFkB inh)
O=C(CCS(=O)(=O)c1ccccc1)Nc1cccc(-c2nc3ccccc3s2)c1	TROY NFkB inh 57, TWEAK Fn14 block 87
COc1ccc(-c2ccc(C(C)=O)cc2)cc1[C@H]1[C@@H]2C=CCC[C@@]2(C)C(=O)N1Cc1ccccc1	PAX8 inh HTS 62

Source: PubChem BioAssay
